Columns and labels:
Test in all cases: DAPPL (digital affinity profiling via proximity ligation, sequencing); 10 mM Tris-HCl pH 7.5, 50 mM NaCl, 1 mM DTT, 4% glycerol, room temperature, 30 min; GST-TFs on glutathione beads, 16-mer random dsDNA library, 0.1% formaldehyde crosslink after washing; high values mean tight binding
[1] = target: T1, FLI1 (Homo sapiens, UniProt Q01543 1-452); details: protein: recombinant; tags: N-terminal GST; dsDNA, one strand shown
T1 sequence: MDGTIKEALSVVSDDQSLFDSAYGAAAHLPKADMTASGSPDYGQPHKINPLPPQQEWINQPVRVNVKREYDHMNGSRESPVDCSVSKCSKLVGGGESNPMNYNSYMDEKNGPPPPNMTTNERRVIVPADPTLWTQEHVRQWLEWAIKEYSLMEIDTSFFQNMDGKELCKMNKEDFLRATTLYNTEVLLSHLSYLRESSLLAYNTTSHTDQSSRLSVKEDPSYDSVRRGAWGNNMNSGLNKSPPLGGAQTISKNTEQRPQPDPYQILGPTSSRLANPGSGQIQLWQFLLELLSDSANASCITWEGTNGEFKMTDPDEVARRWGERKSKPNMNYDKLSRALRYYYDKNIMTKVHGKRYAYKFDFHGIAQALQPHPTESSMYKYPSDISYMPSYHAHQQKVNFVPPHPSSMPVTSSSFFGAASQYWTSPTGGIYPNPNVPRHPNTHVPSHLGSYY
Summary of the method: (§1)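 A tag-only sample was pooled with DNA-barcoded human transcription factors that had been expressed in yeast as GST fusions and captured on glutathione beads. The pools were incubated for 30 min at room temperature with 200 nmole of a random double-stranded 16-mer DNA library in Tris/NaCl/DTT/glycerol buffer, then washed, crosslinked with 0.1% formaldehyde, proximity-ligated (BsaI/T4 ligase, 1 h, 37 °C), PCR-amplified and sequenced on an Illumina NextSeq500. Binding signal is each hexamer's read frequency for a factor divided by its frequency for the tag-only sample.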

[2] = target: T2, ELK1 (Homo sapiens, UniProt P19419 1-428); details: protein: recombinant; tags: N-terminal GST; dsDNA, one strand shown
T2 sequence: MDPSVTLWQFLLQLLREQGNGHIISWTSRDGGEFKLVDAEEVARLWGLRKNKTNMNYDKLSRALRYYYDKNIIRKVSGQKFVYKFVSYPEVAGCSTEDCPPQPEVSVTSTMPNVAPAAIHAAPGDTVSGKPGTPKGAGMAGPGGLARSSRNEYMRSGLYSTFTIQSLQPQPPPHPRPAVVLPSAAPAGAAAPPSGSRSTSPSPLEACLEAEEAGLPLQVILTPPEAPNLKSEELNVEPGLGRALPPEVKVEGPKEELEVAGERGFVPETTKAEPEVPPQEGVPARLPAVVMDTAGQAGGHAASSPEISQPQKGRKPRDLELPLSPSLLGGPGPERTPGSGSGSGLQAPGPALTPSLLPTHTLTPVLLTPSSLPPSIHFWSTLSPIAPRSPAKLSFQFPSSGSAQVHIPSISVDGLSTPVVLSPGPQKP
Summary of the method: as §1

[3] = target: T3, GABPA (Homo sapiens, UniProt Q06546 1-454); details: protein: recombinant; tags: N-terminal GST; dsDNA, one strand shown
T3 sequence: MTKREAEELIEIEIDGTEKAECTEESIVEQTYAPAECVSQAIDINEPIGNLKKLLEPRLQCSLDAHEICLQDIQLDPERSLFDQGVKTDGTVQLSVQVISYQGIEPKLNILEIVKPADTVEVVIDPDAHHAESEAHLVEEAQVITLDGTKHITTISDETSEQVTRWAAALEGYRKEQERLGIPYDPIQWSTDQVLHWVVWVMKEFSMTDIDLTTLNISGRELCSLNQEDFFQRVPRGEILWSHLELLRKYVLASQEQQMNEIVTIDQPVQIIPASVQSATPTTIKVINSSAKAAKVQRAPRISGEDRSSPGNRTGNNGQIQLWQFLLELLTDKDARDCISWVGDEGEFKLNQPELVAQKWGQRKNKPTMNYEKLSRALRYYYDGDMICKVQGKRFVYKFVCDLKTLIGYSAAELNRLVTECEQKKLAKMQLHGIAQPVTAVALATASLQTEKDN
Summary of the method: as §1

[4] = target: T4, ERG (Homo sapiens, UniProt P11308 1-479); details: protein: recombinant; tags: N-terminal GST; dsDNA, one strand shown
T4 sequence: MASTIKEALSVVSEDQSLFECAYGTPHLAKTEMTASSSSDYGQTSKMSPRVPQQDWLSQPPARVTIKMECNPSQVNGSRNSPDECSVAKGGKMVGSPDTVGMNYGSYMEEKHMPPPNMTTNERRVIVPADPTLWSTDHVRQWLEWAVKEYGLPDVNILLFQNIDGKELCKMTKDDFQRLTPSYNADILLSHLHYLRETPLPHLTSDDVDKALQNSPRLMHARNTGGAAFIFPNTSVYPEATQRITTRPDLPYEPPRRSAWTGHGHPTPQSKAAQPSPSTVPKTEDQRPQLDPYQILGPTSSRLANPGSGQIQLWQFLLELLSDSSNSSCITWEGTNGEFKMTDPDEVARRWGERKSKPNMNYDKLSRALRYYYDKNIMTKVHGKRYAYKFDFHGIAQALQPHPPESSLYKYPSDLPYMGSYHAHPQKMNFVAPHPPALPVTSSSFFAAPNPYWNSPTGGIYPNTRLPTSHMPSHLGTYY
Summary of the method: as §1

[5] = target: ELF1 (Homo sapiens, UniProt P32519 1-619); details: protein: recombinant; tags: N-terminal GST; dsDNA, one strand shown
Chain of ELF1 (P32519 whole entry): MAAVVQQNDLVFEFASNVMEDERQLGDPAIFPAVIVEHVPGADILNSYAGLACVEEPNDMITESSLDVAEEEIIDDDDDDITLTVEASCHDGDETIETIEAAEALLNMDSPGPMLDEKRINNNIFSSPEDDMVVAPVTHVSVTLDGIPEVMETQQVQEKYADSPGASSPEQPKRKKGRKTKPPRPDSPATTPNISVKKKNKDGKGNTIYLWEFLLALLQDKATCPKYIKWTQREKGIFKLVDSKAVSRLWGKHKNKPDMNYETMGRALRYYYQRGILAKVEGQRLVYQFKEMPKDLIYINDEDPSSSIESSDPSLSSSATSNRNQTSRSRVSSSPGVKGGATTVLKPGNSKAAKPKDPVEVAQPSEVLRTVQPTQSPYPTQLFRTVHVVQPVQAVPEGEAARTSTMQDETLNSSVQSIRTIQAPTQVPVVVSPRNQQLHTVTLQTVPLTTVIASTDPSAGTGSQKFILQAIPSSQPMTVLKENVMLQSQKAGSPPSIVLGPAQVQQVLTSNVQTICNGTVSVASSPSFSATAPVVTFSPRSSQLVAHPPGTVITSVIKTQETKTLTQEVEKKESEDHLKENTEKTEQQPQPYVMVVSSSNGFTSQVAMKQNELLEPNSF
Summary of the method: as §1

[6] = target: T5, EHF (Homo sapiens, UniProt Q9NZC4 1-300); details: protein: recombinant; tags: N-terminal GST; dsDNA, one strand shown
T5 sequence: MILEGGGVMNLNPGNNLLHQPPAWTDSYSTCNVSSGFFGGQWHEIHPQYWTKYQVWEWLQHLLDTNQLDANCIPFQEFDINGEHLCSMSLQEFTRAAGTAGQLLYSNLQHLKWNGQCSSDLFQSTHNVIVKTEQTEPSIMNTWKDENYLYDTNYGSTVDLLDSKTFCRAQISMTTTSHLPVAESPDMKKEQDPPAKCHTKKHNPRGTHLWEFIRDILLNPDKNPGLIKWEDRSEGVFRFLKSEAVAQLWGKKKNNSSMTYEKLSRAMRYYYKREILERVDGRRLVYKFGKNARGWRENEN
Summary of the method: as §1

[7] = target: SPI1 (Homo sapiens, UniProt P17947 1-270); details: protein: recombinant; tags: N-terminal GST; dsDNA, one strand shown
Summary of the method: as §1

[8] = target: SPIB (Homo sapiens, UniProt Q01892 1-262); details: protein: recombinant; tags: N-terminal GST; dsDNA, one strand shown
Chain of SPIB (Q01892 whole entry): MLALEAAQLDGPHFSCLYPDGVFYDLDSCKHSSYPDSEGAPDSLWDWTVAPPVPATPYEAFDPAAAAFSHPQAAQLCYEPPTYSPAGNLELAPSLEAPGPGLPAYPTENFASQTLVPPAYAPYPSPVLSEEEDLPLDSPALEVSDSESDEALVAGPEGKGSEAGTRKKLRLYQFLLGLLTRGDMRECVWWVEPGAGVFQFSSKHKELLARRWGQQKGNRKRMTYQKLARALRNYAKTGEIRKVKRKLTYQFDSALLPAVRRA
Summary of the method: as §1

[9] = target: T6, ELK3 (Homo sapiens, UniProt P41970 1-407); details: protein: recombinant; tags: N-terminal GST; dsDNA, one strand shown
T6 sequence: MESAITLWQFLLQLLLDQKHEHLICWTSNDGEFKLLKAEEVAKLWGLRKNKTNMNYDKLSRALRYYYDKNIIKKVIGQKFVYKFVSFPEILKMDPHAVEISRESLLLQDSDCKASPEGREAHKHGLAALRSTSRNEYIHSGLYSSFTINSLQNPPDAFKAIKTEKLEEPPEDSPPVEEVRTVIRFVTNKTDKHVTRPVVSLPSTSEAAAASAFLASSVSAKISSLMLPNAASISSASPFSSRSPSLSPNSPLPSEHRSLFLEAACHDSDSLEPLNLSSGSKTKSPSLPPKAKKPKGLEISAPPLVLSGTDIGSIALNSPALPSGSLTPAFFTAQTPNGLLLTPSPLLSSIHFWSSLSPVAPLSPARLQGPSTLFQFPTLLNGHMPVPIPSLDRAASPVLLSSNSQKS
Summary of the method: as §1

[10] = target: T7, FEV (Homo sapiens, UniProt Q99581 1-238); details: protein: recombinant; tags: N-terminal GST; dsDNA, one strand shown
T7 sequence: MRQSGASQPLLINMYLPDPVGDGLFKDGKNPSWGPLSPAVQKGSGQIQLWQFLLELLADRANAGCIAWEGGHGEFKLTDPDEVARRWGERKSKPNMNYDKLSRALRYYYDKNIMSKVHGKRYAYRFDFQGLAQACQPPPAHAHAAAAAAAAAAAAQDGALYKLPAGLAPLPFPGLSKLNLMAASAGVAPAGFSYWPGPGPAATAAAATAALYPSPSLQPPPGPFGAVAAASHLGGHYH
Summary of the method: as §1

[11] = target: ETV5 (Homo sapiens, UniProt P41161 1-510); details: protein: recombinant; tags: N-terminal GST; dsDNA, one strand shown
Chain of ETV5 (P41161 whole entry): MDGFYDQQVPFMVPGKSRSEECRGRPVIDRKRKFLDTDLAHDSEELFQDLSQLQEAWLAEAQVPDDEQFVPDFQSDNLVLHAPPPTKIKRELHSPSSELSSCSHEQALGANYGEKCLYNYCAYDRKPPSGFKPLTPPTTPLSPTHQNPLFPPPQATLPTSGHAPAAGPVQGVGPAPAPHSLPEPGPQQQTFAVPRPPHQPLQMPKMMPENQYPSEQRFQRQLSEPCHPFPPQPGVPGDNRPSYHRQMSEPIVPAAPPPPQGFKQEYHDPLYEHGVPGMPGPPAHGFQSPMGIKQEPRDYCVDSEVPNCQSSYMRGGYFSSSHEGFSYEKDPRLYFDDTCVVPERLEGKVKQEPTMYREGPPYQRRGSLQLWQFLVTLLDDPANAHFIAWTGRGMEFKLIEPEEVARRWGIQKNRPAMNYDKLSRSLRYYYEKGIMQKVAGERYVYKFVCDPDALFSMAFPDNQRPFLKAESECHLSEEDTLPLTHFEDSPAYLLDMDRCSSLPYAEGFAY
Summary of the method: as §1

[12] = target: HSF1 (Homo sapiens, UniProt Q00613 1-529); details: protein: recombinant; tags: N-terminal GST; chain copies: 3; dsDNA, one strand shown
Chain of HSF1 (Q00613 whole entry): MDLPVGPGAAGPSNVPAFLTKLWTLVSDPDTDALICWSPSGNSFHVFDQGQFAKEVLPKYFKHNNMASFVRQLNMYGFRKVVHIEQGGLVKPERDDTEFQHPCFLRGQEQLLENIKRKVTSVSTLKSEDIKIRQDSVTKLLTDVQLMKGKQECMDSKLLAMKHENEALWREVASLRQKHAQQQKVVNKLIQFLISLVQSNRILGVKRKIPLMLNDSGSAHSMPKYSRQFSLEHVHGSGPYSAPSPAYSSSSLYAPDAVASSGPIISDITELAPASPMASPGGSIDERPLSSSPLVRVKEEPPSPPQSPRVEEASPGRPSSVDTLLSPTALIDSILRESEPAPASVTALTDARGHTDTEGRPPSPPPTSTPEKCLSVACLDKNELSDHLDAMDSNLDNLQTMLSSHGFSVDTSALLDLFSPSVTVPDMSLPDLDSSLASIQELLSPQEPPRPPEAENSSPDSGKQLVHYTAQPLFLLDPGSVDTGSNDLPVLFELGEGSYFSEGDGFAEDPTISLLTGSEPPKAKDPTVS
Summary of the method: as §1

[13] = target: T8, SPIC (Homo sapiens, UniProt Q8N5J4 1-248); details: protein: recombinant; tags: N-terminal GST; dsDNA, one strand shown
T8 sequence: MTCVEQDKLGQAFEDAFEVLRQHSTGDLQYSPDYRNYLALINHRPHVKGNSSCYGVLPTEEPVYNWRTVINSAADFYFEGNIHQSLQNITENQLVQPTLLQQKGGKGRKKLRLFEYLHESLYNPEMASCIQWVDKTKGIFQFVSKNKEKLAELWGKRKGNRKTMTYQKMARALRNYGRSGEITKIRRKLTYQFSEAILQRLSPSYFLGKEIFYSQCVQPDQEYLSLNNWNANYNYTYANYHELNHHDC
Summary of the method: as §1

[14] = target: ELF4 (Homo sapiens, UniProt Q99607 1-663); details: protein: recombinant; tags: N-terminal GST; dsDNA, one strand shown
Chain of ELF4 (Q99607 whole entry): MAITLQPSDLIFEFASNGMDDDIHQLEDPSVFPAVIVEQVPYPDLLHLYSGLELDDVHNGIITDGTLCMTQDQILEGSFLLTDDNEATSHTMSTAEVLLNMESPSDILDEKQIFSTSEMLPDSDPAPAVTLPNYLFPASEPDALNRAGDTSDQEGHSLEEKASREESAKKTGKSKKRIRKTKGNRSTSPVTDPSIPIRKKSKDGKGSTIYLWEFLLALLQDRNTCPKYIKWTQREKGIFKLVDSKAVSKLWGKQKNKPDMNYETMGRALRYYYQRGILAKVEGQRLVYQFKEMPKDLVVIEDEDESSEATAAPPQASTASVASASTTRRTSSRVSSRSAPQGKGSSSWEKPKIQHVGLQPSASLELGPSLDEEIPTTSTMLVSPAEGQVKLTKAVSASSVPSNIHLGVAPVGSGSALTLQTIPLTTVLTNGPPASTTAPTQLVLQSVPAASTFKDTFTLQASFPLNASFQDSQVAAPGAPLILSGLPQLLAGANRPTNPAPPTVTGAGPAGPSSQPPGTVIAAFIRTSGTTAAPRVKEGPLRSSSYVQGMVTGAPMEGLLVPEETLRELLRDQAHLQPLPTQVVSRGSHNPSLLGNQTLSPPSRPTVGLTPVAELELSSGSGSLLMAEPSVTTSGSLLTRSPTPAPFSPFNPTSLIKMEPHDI
Summary of the method: as §1

[15] = target: T9, ELK4 (Homo sapiens, UniProt P28324-2 1-405); details: protein: recombinant; tags: N-terminal GST; dsDNA, one strand shown
T9 sequence: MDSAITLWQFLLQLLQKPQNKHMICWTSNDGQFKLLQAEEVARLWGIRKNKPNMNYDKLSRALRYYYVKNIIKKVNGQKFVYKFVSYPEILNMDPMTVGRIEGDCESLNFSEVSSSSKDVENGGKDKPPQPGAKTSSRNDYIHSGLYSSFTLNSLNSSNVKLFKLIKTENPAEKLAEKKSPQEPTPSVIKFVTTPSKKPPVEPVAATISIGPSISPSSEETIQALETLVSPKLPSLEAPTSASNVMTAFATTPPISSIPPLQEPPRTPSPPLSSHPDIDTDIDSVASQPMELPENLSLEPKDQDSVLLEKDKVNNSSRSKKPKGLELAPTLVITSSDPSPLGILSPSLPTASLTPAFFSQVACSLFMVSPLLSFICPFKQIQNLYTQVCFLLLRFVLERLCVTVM
Summary of the method: as §1

[16] = target: T10, ETV2 (Homo sapiens, UniProt O00321 1-342); details: protein: recombinant; tags: N-terminal GST; dsDNA, one strand shown
T10 sequence: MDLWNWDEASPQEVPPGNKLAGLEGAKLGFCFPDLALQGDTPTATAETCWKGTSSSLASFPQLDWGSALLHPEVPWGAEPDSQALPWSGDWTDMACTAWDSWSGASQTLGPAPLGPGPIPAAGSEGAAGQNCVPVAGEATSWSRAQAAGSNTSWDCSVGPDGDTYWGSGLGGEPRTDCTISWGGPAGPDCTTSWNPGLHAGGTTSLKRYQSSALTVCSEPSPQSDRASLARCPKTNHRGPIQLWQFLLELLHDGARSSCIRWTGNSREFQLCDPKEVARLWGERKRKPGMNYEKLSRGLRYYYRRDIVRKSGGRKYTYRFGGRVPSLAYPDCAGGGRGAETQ
Summary of the method: as §1

[17] = target: T11, ELF3 (Homo sapiens, UniProt P78545 1-371); details: protein: recombinant; tags: N-terminal GST; dsDNA, one strand shown
T11 sequence: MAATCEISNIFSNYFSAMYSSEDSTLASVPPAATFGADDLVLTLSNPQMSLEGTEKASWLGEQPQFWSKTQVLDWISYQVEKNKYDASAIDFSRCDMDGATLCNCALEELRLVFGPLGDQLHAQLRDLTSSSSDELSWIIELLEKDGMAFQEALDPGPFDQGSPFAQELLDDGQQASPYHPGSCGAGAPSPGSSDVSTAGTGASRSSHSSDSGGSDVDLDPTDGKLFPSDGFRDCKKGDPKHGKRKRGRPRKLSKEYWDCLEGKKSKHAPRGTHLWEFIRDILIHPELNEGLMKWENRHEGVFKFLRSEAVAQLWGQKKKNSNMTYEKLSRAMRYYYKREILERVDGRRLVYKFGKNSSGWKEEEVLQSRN
Summary of the method: as §1

[18] = target: CRX (Homo sapiens, UniProt O43186 1-299); details: protein: recombinant; tags: N-terminal GST; dsDNA, one strand shown
Chain of CRX (O43186 whole entry): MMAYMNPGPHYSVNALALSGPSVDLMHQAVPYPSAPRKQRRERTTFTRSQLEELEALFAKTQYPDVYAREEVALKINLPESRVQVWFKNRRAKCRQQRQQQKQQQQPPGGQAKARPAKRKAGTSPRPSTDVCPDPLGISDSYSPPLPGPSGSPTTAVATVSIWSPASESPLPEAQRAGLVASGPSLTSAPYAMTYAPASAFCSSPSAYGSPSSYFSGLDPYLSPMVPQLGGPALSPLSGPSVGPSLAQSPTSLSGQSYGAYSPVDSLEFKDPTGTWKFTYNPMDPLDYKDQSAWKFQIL
Summary of the method: as §1

[19] = target: ETV1 (Homo sapiens, UniProt P50549 1-477); details: protein: recombinant; tags: N-terminal GST; dsDNA, one strand shown
Chain of ETV1 (P50549 whole entry): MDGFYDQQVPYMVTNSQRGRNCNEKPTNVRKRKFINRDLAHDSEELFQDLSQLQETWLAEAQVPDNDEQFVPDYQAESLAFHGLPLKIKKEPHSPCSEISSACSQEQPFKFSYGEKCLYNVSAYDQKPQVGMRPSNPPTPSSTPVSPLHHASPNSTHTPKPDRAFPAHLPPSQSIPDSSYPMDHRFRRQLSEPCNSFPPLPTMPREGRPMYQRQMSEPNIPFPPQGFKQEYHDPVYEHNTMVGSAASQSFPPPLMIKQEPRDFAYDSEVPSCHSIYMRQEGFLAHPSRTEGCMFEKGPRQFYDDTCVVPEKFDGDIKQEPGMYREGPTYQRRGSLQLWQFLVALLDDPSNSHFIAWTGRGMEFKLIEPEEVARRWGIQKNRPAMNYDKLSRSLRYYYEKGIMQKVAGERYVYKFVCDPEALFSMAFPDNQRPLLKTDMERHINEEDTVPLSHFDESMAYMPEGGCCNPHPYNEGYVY
Summary of the method: as §1

ATCTTA
binding signal [1]: 1.15 fold enrichment (6-mer frequency, TF over GST control) | binding signal [2]: 1.07 fold enrichment (6-mer frequency, TF over GST control) | binding signal [3]: 1.1 fold enrichment (6-mer frequency, TF over GST control) | binding signal [4]: 1.09 fold enrichment (6-mer frequency, TF over GST control) | binding signal [5]: 1.15 fold enrichment (6-mer frequency, TF over GST control) | binding signal [6]: 1.04 fold enrichment (6-mer frequency, TF over GST control) | binding signal [7]: 1.01 fold enrichment (6-mer frequency, TF over GST control) | binding signal [8]: 1.03 fold enrichment (6-mer frequency, TF over GST control) | binding signal [9]: 1.11 fold enrichment (6-mer frequency, TF over GST control) | binding signal [10]: 1.1 fold enrichment (6-mer frequency, TF over GST control) | binding signal [11]: 1.1 fold enrichment (6-mer frequency, TF over GST control) | binding signal [12]: 1.47 fold enrichment (6-mer frequency, TF over GST control) | binding signal [13]: 1.05 fold enrichment (6-mer frequency, TF over GST control) | binding signal [14]: 1.1 fold enrichment (6-mer frequency, TF over GST control) | binding signal [15]: 1.18 fold enrichment (6-mer frequency, TF over GST control) | binding signal [16]: 1.12 fold enrichment (6-mer frequency, TF over GST control) | binding signal [17]: 1.12 fold enrichment (6-mer frequency, TF over GST control) | binding signal [18]: 2.11 fold enrichment (6-mer frequency, TF over GST control) | binding signal [19]: 1.12 fold enrichment (6-mer frequency, TF over GST control)

Source: publication PMC7862700, “An all-to-all approach to the identification of sequence-specific readers for epigenetic DNA modifications on cytosine”
